We go through 40 molecules from PubChem BioAssay AID1570 (National Center for Advancing Translational Sciences (NCATS), 2009).

Several values for one entry are separate records, joined by “and”; a condition that tells them apart may be missing. Identical values can stand only once. Results filed as inconclusive are left out. Values without a mark were called inactive. Activity calls are given as the source filed them. Calls follow the shape of the dose curve; as a rule, active = well fitted inhibition curve with a large enough effect; inconclusive = small, poorly fitted or top-dose-only effect, or effect the other way; inactive = flat fitted curve, though single readings scatter.

The target of this assay is Thyroid hormone receptor beta (Homo sapiens) (UniProt P10828). The experiment in a line: Concentration Response Confirmation Assay for Inhibitors of the Interaction of Thyroid Hormone Receptor and Steroid Receptor Coregulator 2, Fluorescein Fluoroprobe. To be noted: TRbeta LBD / fluorescein-SRC2 peptide, fluorescence polarization, 5 h; series mostly up to 92.2 µM; activity, negative = inhibition: at the top concentration. An excerpt: NIH Molecular Libraries Probe Production Network [MLPCN] NIH Chemical Genomics Center [NCGC] MLPCN Grant: DK058080 Assay Provider: R. Kip Guy, St. Jude Children's Research Hospital NCGC Assay Overview: Thyroid receptor (TR) regulates many homeostatic processes including basal metabolism, cardiovascular function, body weight, and lipid trafficking. TR modulators are potential therapeutics for obesity and hyperlipidemias but current thyroid analogs have undesirable side effects, particularly cardiac stimulation. To identify inhibitors that specifically prevent the interaction of TR with the steroid receptor coregulator 2 (SRC2), a fluorescence polarization assay was screened (Arnold et al., 2006). This assay detects interaction of the ligand-binding domain of human TRbeta with a fluorescein labeled SRC2 peptide, corresponding to a 20 amino acid region of the nuclear receptor interaction domain. Small molecule inhibitors that block the interaction of TR and SRC2 are detected by a decrease in fluorescence polarization. This assay is a confirmation assay for AID 1469. Arnold, L. A.; Estebanez-Perpina, E.; Togashi, M.; Shelat, A.; Ocasio, C. A.; McReynolds, A. C.; Nguyen, P.; Baxter, J. D.; Fletterick, R. J.; Webb, P.; Guy, R. K. A high-throughput screening method to identify small molecule inhibitors of thyroid hormone receptor coactivator binding. Sci STKE 2006, p 13.
Chain of Thyroid hormone receptor beta (Homo sapiens) (P10828 whole entry, looked up, the tested form may be a part): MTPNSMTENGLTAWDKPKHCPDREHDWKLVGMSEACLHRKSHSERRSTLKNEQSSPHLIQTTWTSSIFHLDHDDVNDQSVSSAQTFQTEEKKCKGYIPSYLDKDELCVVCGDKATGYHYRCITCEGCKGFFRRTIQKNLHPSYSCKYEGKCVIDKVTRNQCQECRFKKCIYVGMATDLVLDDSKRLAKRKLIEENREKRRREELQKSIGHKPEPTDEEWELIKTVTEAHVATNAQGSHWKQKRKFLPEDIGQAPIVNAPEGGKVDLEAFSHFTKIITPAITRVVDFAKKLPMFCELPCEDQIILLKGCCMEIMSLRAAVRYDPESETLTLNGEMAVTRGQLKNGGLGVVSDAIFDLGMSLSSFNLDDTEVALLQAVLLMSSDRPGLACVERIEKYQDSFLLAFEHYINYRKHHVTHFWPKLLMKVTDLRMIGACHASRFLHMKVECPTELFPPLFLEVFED
NCGC Assay Protocol Summary: Five uL/well 0.6 uM TRbeta and 20 nM SRC2 Fluorescein in protein buffer (20mM Tris hydrochloride, 100mM NaCl, 10% glycerol, 1mM EDTA, 0.01% NP-40, 1mM DTT, 1uM T3 and 5% DMSO) was dispensed into black solid 1536-well plates (Grenier) using a solenoid-based dispenser. Following transfer of 23 nL compound or DMSO vehicle by a pin tool, the plates were centrifuged 15 s at 1000 RPM and incubated 5 hr at ambient temperature. The plates were read by an Envision (Perkin Elmer) to detect fluorescence polarization of SRC2 Fluorescein (480 nm excitation and 535 nm emission). Data were normalized to unbound (all components except TRbeta) and bound SRC2 Fluorescein controls. In this assay, we provide % activity data for each concentration as well as potencies for the active compounds. Keywords: NIH Roadmap, MLPCN, MLI, MLSMR, qHTS, NCGC, qHTS, thyroid hormone receptor, steroid receptor coactivator, fluorescence polarization
For `Cc1ccccc1Nc1cc2ccccc2c(=O)[nH]1`, the Potency was 10 µM (active) and 28.2 µM (active).

As for `O=C(Nc1nc2ccc(Cl)cc2s1)c1ccc(N2CCCCC2)c([N+](=O)[O-])c1`, the “activity, negative = inhibition” value is -12.4%.

Take `CCOc1cc(N2CCOCC2)c(OCC)cc1NC(C)C(=O)N1CCN(CC)CC1` (stereo not given): the “activity, negative = inhibition” value is -2.81%.

On to `CC1(C)CC(=O)C(N=Nc2cccc(S(=O)(=O)N3CCOCC3)c2)=C(O)C1`, for which the “activity, negative = inhibition” value is 10.4%.

In the case of `CCCCOc1ccc(C(=O)CCN2CCOCC2)cc1`, the Potency is 3.55 µM (active).

With `CS(=O)(=O)c1ccc(C(=O)OCC(=O)NC(=O)C2CCCCC2)cc1[N+](=O)[O-]`, the Potency was 5.01 µM (active).

Regarding `CCCCCCN=CC1=C(O)CC(C)(C)CC1=O`, the activity, negative = inhibition was 4.31% [at 0.0112 µM].

As for `CCCc1cc(=O)[nH]c(=S)[nH]1`, the “activity, negative = inhibition” value was 2.33%.

With `CCOc1ccc(C2=Cc3cc(OC)c(OC)cc3C(=C(Cl)Cl)O2)cc1`, the “activity, negative = inhibition” value is -14.6%.

With `CCN(C(=O)C1CCCN(c2ncnc3onc(-c4ccc(F)cc4)c23)C1)c1ccccc1` (stereo not given), the “activity, negative = inhibition” value is 14.6% [at 184 µM].

Regarding `CC(=O)c1cccc(NC(=O)COC(=O)c2ccc(S(C)(=O)=O)c([N+](=O)[O-])c2)c1`, the activity, negative = inhibition was -8.61% [at 11.6 µM].

Regarding `Cn1c(CCN2CCCCC2)nc2cc(NS(=O)(=O)c3ccc(Cl)cc3)ccc21`, the activity, negative = inhibition was -6.74% [at 0.0112 µM].

Take `N/C(Cc1cccc2ccccc12)=N\OC(=O)c1cccs1`: the activity, negative = inhibition was -6.32% [at 5.76 µM].

Turning to `Cc1ccc2c(CC(=O)Nc3c(C(=O)c4ccc(F)cc4)oc4ccccc34)coc2c1C`, the “activity, negative = inhibition” value is 22.5% [at 184 µM].

For `C/C(=C\C(=O)c1ccccc1)Nc1ccc(O)cc1`, the activity, negative = inhibition is -2.06% [at 11.6 µM].

For `COc1ccccc1Nc1cc2ccccc2c(=O)[nH]1`, the Potency was 35.5 µM (active).

`Oc1ccc2ccccc2c1/C=N/c1nc2c(s1)CCCC2`: the Potency was 31.6 µM (active).

Regarding `Cc1nnc(SCC(=O)Nc2ccc(N(C)C)cc2)[nH]c1=O`, the “activity, negative = inhibition” value is 6.74% [at 184 µM].

Consider `CC1(C)C(N(O)C(=O)Nc2ccc(Cl)cc2)N(c2ccc(Cl)cc2)C(=O)N1CC(=O)NN` (stereo not given), for which the activity, negative = inhibition was -8.24% [at 11.6 µM].

In the case of `Nc1cccnc1Sc1cc(Cl)c(Cl)cc1Cl`, the “activity, negative = inhibition” value was 6.55%.

On to `Cc1ccc(-c2nc(S(=O)(=O)c3ccc(F)cc3)c(SCC(=O)NCC3CCCO3)o2)cc1` (stereo not given), for which the “activity, negative = inhibition” value was -8.38% [at 46.3 µM].

With `C=CC(=O)OCCOc1ccccc1`, the Potency is 50.1 µM (active).

With `Cc1ccc(OC(=S)Nc2ccc(O)cc2)cc1`, the “activity, negative = inhibition” value is 4.07%.

For the molecule `Cc1cc(N=Cc2c(O)ccc3ccccc23)no1`, the activity, negative = inhibition was 1.5% [at 0.0112 µM].

For `CN(CCO)c1nc(N)c2c(N)nc3c(c2c1C#N)CC(=O)N3C1CCCC1`, the activity, negative = inhibition was -0.749% [at 11.6 µM].

Consider `O=c1[nH]c(Nc2ccccc2)cc2ccccc12`, for which the Potency is 25.1 µM (active).

For `COc1cc(NC(C)CCCN)c2ncccc2c1` (stereo not given), the “activity, negative = inhibition” value is -6.93% [at 184 µM].

As for `Nc1cc(-c2ccncc2)c[nH]c1=O`, the “activity, negative = inhibition” value is -4.86%.

For the molecule `CCCCOc1ccc(C(=O)CCN2CCCCC2)cc1`, the Potency was 2.51 µM (active).

Regarding `Cc1cc2ccccc2n1CCNC(=O)C(C)Oc1ccccc1` (stereo not given), the “activity, negative = inhibition” value is 7.35% [at 46.3 µM].

For `CN1CCc2ccc3c4c2[C@]1(C)Cc1cccc(c1-4)OCO3`, the Potency is 44.7 µM (active).

With `CC1=NN(Cc2ccccc2)C(=O)C1`, the “activity, negative = inhibition” value was -2.3%.

Turning to `COc1ccc(-c2nc(CS(=O)CC(=O)NCc3ccccn3)c(C)o2)cc1` (stereo not given), the Potency is 35.5 µM (active).

As to `Cc1nc2c3cc(F)ccc3n(Cc3ccccc3F)c2s1`, the “activity, negative = inhibition” value was -12.6% [at 46.3 µM].

For the molecule `Cc1cccc(S(=O)(=O)c2cn(Cc3ccccc3)c3cc(N4CCC(C)CC4)c(F)cc3c2=O)c1`, the “activity, negative = inhibition” value is -4.12% [at 184 µM].

With `O=c1cc(C23CC4CC(CC(C4)C2)C3)[nH][nH]1`, the “activity, negative = inhibition” value was -7.96%.

For the molecule `O=C(O)/C=C/C(=O)Nc1ccc(SC(F)(F)C(F)(F)C(F)(F)F)cc1`, the Potency was 4.47 µM (active).

On to `Cc1nc2ccccc2n2c(O)c(CC(=O)O)cc12`, for which the Potency was 8.91 µM (active).

As to `Cc1cc2c(NC(=O)Nc3ccccc3)cccc2nn1`, the activity, negative = inhibition is -4.49% [at 0.0112 µM].

On to `C=CCSc1nnc2n(-c3ccccc3OC)c(=O)c3c4c(sc3n12)CCC4`, for which the “activity, negative = inhibition” value is 3.76% [at 46.3 µM].
